HP1b chromo inh: HTS for Inhibitors of HP1-beta Chromodomain Interactions with Methylated Histone Tails. hit rate 0.56% among 390,000. Chromobox protein homolog 1 (Homo sapiens), P83916. AID 540317, 2011. Potency, µM (highest dose often 114 µM), inactives show top-dose activity change, negative = inhibition, actives largely listed as inhibitors. AlphaScreen HP1-beta / biotin-H3K9me3 peptide binding; also: potency is read from the fitted curve at half-maximal effect; nearly all actives have a fitted effect of over 70% in size
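Compound inhibition of the preformed complex between 50 nM HP1-beta and 50 nM biotinylated H3K9me3 peptide was read by AlphaScreen. Buffer was PBS pH 7.4 with 0.01% Tween-20. Incubations ran 30 min at room temperature, with 10 ug/mL donor/acceptor beads.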
BAZ2B block: qHTS Assay for Inhibitors of BAZ2B; AlphaScreen BAZ2B-H3K14Ac peptide displacement; Potency, µM (highest dose often 114 µM), for inactives: at the highest dose activity change, negative = inhibition, hits mostly inhibitors; hit rate 4.4% among 360,000; also: potency is read from the fitted curve at half-maximal effect; % is scaled to controls: 0 for no effect and ±100 for the full control effect; nearly all actives have a fitted effect of over 60% in size
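Protein-peptide AlphaScreen: BAZ2B 50 nM, b-H3K14Ac 50 nM, 1x PBS pH 7.4 + 0.01% Tween-20. Preincubation 30 min RT; cpd 30 min RT (top 110 uM); beads 20 min RT, light-protected.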
Six1-Eya2 blk: qHTS Assay for Inhibitors of the Six1/Eya2 Interaction | Homeobox protein SIX1 (Homo sapiens) + Protein phosphatase EYA2 (Homo sapiens), … | AlphaScreen GST-Six1/His-Eya2 binding, biochemical; active compounds read low | activity change, % (no concentration beside the values) | hit rate 0.56% among 360,000 | AID 651725, 2012; in the data active = activity change below about -65%; inconclusive = mostly about -30% to -63%; also: % is scaled to controls: 0 for no effect and ±100 for the full control effect
Target sequence (O00167 whole entry, looked up): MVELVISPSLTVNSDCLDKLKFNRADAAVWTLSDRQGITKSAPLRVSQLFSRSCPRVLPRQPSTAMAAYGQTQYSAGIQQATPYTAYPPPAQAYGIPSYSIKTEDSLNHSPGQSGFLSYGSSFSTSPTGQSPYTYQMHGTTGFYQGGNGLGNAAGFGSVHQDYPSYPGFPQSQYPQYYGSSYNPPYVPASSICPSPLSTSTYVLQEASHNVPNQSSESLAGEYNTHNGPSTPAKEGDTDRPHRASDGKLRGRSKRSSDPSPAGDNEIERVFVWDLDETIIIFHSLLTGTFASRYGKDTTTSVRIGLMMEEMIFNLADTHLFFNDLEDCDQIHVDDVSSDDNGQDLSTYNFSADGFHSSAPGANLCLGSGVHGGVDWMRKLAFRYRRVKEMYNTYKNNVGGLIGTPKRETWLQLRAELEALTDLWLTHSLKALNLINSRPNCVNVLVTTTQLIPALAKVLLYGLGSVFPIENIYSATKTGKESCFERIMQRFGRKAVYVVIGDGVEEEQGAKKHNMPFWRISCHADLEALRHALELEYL
Target sequence (Q15475 whole entry, looked up): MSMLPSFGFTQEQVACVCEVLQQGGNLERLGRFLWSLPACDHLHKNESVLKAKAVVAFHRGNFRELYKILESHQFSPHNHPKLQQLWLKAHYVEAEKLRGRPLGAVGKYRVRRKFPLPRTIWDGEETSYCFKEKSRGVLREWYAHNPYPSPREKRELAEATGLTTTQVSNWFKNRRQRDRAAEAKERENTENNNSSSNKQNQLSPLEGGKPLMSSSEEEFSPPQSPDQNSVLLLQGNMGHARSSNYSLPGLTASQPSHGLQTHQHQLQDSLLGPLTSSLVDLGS
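AlphaScreen with GST-Six1 and His-Eya2 (5X mix: 250 nM and 500 nM), glutathione donor and nickel acceptor beads; buffer 50 mM Tris pH 8.0, 300 mM NaCl, 1 mM TCEP; 1 h at 37 C in the dark.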
JMJD2A Tudor inh: qHTS Assay for Inhibitors of JMJD2A-Tudor Domain; Lysine-specific demethylase 4A (Homo sapiens), O75164; AlphaScreen JMJD2A-Tudor / H3K4me3 peptide binding; Potency, µM (series often up to 114 µM), without a hit: top-dose activity change, negative = inhibition, hits mostly inhibitors; hit rate 4.4% among 390,000; AID 504339, 2011; also: potency is read from the fitted curve at half-maximal effect; % is scaled to controls: 0 for no effect and ±100 for the full control effect; nearly all actives have a fitted effect of over 50% in size
CtBP-E1A inh: qHTS Assay for Inhibitors of the CtBP/E1A Interaction | AID 651724, 2012 | hit rate 0.49% among 340,000 | CtBP / adenovirus E1A interaction (AlphaScreen) | AlphaScreen GST-E1A/His-CtBP binding, 1536-well; active compounds read low | activity change, % (no concentration beside the values); in the data active = activity change below about -65%; inconclusive = mostly about -30% to -63%; also: % is scaled to controls: 0 for no effect and ±100 for the full control effect
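Protein mix (5X: 125 nM each GST-E1A, His-CtBP) was incubated with pinned compound 2 h at 37 deg C in dark, in 50 mM Tris pH 8.0 buffer with 300 mM NaCl. Glutathione donor and nickel acceptor beads followed; AlphaScreen signal read after 1 h.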
G9a inh: qHTS Assay for Inhibitors of Histone Lysine Methyltransferase G9a; Histone-lysine N-methyltransferase EHMT2 (Homo sapiens), Q96KQ7; G9a H3K9 monomethylation, AlphaScreen, 2 h; Potency, µM (top dose mostly 102 µM), for inactives: at the highest dose activity, negative = inhibition, hits mostly inhibitors; hit rate 8.8% among 350,000; also: potency is read from the fitted curve at half-maximal effect; % is scaled to controls: 0 for no effect and ±100 for the full control effect; nearly all actives have a fitted effect of over 75% in size
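Signal arises when biotinylated H3K9 peptide, once monomethylated, bridges streptavidin donor and antibody-captured acceptor beads. Enzyme at 20 nM was preincubated 15 min with test compounds; peptide 500 nM and SAM 20 uM then reacted for 2 h.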
Starred values were filed as active, the others as inactive; ? = inconclusive; · = not tested or not shown; [ ] = remark or other dose. The list is not random: actives were taken first. Their share in the collection is about 10%. Unless noted, calls follow the shape of the dose curve; as a rule, active = well fitted inhibition curve with a large enough effect; inconclusive = small, poorly fitted or top-dose-only effect; inactive = no such curve, though single readings can be large or run the other way.

SMILES | HP1b chromo inh | BAZ2B block | Six1-Eya2 blk | JMJD2A Tudor inh | CtBP-E1A inh | G9a inh
Cn1c2cc(S(C)(=O)=O)sc2c2cnn(Cc3ccccc3F)c(=O)c21 | · | · | · | -1% | · | ·
Cc1ccc(SCC(=O)NCc2ccccc2)cc1 | 54% | 1% | 8 | 3% | -2 | 7%
CCOc1ccc(Nc2nc(Cc3nnc(SCC(=O)O)o3)cs2)cc1 | 2% | ? | -15 | 89µM* | 1 | 50µM*
Cc1ccc(CCC(=O)NCc2ccccc2)o1 | 32% | -5% | 0 | -21% | 5 | 79µM*
Cc1ccccc1Oc1ccc2c(c1)[C@@H]1C[C@H](N(C)C(=O)c3ccc(C#N)cc3)[C@H]([C@H](C)O)C(=O)N1CC2 | 17% | · | -6 | -21% | 0 | ·
CC1CCCC(C)N1C(=O)CNCc1ccc2c(c1)OCO2 (centres undefined) | 1% | ? | 2 | 50µM* | 8 | 50µM*
CCc1ccccc1NC(=O)C1CCN(c2nc3ccccc3[nH]2)CC1 | 28%[57 µM] | 3% | · | -2% | · | 6%[59 µM]
C/C(=C\C(=O)c1cccnc1)Nc1ccc(C(=O)O)cc1 | 15% | ? | 0 | ? | 5 | 2.2µM*
Cc1ccc(N[S+](=O)([O-])c2cc3c(cc2CCc2ccccc2)NC(=O)CO3)cc1C | · | · | · | -7% | · | ·
COc1ccc(C(CNC(=O)c2ccc(C)c(S(=O)(=O)N3CCCCC3)c2)N2CCCC2)cc1 (centres undefined) | 18% | · | 3 | -22% | 0 | ·
COc1ccc([N+](=O)[O-])cc1NCc1ccccc1C | 75% | -1% | 43 | 32µM* | 125 | ?
Cc1nnc(-c2cccc(Br)c2)c2cn(-c3ccccc3)nc12 | 5% | 2% | -1 | ? | -6 | 8%
COc1cc(C2NC(=O)C(C#N)=C(S)N2c2ccc(C)cc2)ccc1OC(C)C (centres undefined) | 24% | -35% | 1 | -16% | -11 | ?
COc1cccc(C2CC(=O)Nc3cc4c(cc32)OCCO4)c1OC(C)C (centres undefined) | ? | -34% | -19 | ? | -7 | 45µM*
CCc1cccc(NC(=O)CNS(=O)(=O)c2ccc3nc(C)sc3c2)c1 | 26% | 4% | · | -18% | · | -2%[59 µM]
CN(C)c1ccc(CN(C(=O)/C=C/c2ccccc2Cl)C2CCS(=O)(=O)C2)cc1 (centres undefined) | -32% | 25µM* | ? | 45µM* | ? | -132%[59 µM]
CCC(CC)NC(=O)c1ccc(NS(=O)(=O)c2ccc3[nH]c(=O)[nH]c3c2)cc1 | 30% | ? | 1 | -14% | 2 | ·
O=C(NNC(=O)c1csc(N2CCOCC2)n1)c1ccc(Cl)nc1 | 26% | ? | 1 | -6% | -7 | 6%[0.501 µM]
Cc1ccc(-n2c(O)c(C=Nc3ccccc3-c3n[nH]c(=S)[nH]c3=O)c3ccccc3c2=O)c(C)c1 | ? | 40µM* | -13 | 45µM* | -8 | ?
CCc1ccc(Nc2n[n+](-c3ccccc3)c(-c3ccc(SC)cc3)s2)cc1 | 27% | ? | -10 | ? | 10 | 45µM*
CCCC(=O)NC(=S)Nc1ccc(N2CCN(C(=O)c3cccs3)CC2)cc1 | 4% | ? | ? | -27% | ? | 40µM*
CCOc1cc(CNc2ccc3c(c2)OCCO3)cc(Br)c1OCC(N)=O | -39% | 45µM* | ? | 50µM* | 7 | 13µM*
Cc1nc(NC(=O)c2csc3ccccc23)sc1C | 17% | -33% | -4 | -2% | -9 | 45µM*
Cc1ccc(-c2n[nH]c(=S)n2/N=C/c2cccs2)cc1 | 1% | -3% | -10 | 28µM* | -13 | 1µM*
COc1ccccc1CNC(=O)CCNS(=O)(=O)c1ccc2[nH]c(=O)oc2c1 | 1% | 3% | 2 | 40µM* | -1 | -2%
SMILES | HP1b chromo inh | BAZ2B block | Six1-Eya2 blk | JMJD2A Tudor inh | CtBP-E1A inh | G9a inh
CC(=O)Nc1nnc(C2=COCCO2)o1 | 38% | 79µM* | -1 | 22µM* | -4 | -16%
COc1cc(C2C(C(=O)c3ccc(C)o3)=C(O)C(=O)N2c2cc(C)on2)ccc1O (centres undefined) | 5% | ? | 5 | ? | 0 | 45µM*
CCc1cc2c(SCc3nc4sc(C(C)=O)c(C)c4c(=O)[nH]3)ncnc2s1 | 30% | -14% | -9 | ? | -5 | 20µM*
CCOC(=O)c1ccc(NC(=O)CC2SC(=NC)N(C)C2=O)cc1 (centres undefined) | 23% | 4% | 10 | -10% | 8 | -28%[12.7 µM]
COc1ccc(OC)c(C(C)NC(=O)Cn2c(=O)cc(C)c3c(C)nn(-c4ccc(C)cc4)c32)c1 (centres undefined) | 24% | -11% | · | -24% | · | -25%[59 µM]
CCOC(=O)c1sc2ccccc2c1OC(=O)c1ccc(C)cc1 | 87% | 63% | -14 | -76% | 4 | 24%
Cc1ccc(/C=N/NC(=O)Cn2nc(C)c([N+](=O)[O-])c2C)o1 | 31% | -18% | 3 | -22% | 13 | 50µM*
COc1cc(C(=O)NCCSc2c(C)[nH]c3ccccc23)cc(OC)c1OC | 23% | -25% | · | ? | · | -7%[59 µM]
CC(=O)c1ccc(NC(=O)C(C)Sc2n[nH]c(-c3cccnc3)n2)cc1 (centres undefined) | 12% | -11% | -1 | -9% | 4 | 2%
COCCSc1nnc(NC(=O)C2CCCO2)s1 (centres undefined) | 24% | 12% | 4 | -6% | 7 | -6%
O=C1CCC([N+](=O)[O-])C(c2cccc3ccccc23)N1 (centres undefined) | 25% | -3% | -1 | -6% | -9 | 22%
CCN1CCc2c(sc(NC(=S)NC(=O)c3ccco3)c2C(N)=O)C1 | ? | -34% | -9 | ? | -6 | 20µM*
O=C(N/N=C/c1oc(O)c2ccccc12)c1ccccc1O | -17% | -8% | -24 | -16% | · | 35µM*
COc1ccc(NC(=O)Cn2c(=O)n(CCC(=O)NCCc3ccc(OC)c(OC)c3)c(=O)c3ccccc32)cc1Cl | 30% | 2% | · | 4% | · | 5%[59 µM]
Cc1cc(N2C(=O)C(O)=C(C(=O)c3cccs3)C2c2cccc(O)c2)no1 (centres undefined) | 10% | -3% | 1 | ? | 1 | 14%[12.7 µM]
CC(C)Oc1ccc(CNC(=O)c2ccc3nc(Cc4ccccc4)oc3c2)cc1 | 22%[57 µM] | 0% | · | -8% | · | -3%[59 µM]
